In the library only some 1.8% were active in any assay of this set; here they are far more common.
eIF4E 4G PPI: eIF4E–eIF4G protein interaction inhibitors, primary screen, biochemical, uHTS, TR-FRET, eIF4GI fragment; AID 782, 2007; inhibition, % at 21.7 µM; TR-FRET eIF4E-eIF4GI(517-606) binding, 2 h; hit rate 0.37% among 220,000;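 active = inhibition above about 30%, limit read from the data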
Target sequence (P63073 whole entry, looked up, the tested form may be a part): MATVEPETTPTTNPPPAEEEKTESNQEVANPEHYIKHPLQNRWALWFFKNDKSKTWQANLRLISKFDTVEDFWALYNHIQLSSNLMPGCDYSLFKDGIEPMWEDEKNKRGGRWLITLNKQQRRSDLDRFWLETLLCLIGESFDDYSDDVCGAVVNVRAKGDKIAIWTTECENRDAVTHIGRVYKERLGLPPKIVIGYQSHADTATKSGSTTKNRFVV
Target sequence (Q04637 whole entry, looked up, the tested form may be a part): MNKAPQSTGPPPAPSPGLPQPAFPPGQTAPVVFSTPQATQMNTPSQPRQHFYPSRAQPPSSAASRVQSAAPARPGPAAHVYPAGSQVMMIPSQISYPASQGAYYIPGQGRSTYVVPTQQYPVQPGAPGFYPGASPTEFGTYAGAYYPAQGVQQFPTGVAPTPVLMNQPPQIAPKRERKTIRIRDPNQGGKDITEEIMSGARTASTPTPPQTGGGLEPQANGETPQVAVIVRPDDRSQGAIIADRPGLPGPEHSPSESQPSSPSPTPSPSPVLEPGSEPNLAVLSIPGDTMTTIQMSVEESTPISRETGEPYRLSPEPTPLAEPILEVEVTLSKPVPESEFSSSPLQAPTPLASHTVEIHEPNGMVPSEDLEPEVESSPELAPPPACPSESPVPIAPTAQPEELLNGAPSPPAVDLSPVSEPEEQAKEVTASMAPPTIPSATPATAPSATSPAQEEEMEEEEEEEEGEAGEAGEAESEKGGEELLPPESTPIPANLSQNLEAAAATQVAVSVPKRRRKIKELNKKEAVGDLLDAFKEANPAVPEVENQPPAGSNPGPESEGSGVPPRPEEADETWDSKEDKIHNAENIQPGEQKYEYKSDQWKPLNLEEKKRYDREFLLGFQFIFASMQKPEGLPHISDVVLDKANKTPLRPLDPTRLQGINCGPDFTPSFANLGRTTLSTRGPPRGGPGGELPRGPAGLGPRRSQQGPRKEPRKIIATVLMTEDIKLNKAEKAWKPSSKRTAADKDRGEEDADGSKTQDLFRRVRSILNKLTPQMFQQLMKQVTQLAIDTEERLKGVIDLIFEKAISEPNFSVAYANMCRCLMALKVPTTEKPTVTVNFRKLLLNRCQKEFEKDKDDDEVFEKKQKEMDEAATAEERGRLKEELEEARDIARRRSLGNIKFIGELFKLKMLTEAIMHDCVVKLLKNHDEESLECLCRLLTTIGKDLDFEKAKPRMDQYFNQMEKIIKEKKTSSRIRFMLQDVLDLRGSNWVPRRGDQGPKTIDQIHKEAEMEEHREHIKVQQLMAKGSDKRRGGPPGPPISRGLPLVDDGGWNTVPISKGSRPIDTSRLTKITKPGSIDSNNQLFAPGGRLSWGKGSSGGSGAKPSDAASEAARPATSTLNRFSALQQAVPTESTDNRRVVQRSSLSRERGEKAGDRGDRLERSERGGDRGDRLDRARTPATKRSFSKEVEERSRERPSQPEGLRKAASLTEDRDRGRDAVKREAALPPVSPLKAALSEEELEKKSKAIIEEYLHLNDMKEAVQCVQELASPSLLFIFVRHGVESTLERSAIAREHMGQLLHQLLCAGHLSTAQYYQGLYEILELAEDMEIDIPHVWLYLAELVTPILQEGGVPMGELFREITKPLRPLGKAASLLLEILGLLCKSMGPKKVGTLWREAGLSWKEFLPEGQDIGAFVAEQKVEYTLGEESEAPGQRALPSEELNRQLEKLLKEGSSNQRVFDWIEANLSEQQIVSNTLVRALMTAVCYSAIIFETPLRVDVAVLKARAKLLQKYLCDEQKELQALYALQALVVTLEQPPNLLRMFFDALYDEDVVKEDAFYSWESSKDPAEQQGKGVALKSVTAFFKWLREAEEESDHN
PERK inh: block of dimerizer-induced PERK translation repression, primary screen, PERK inhibitor project, CHO PERK-DD cells, SEAP luminescence, HTS | AID 1416, 2008 | inhibition, % at 5.6 µM | Eukaryotic translation initiation factor 2-alpha kinase 3 (Homo sapiens), Q9NZJ5 | CHO PERK-DD fusion, SEAP luminescence translation reporter | hit rate 0.17% among 220,000;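 active = inhibition above the mean inhibition of all tested compounds plus 3 SD, set separately per screening campaign, cut at about 2.9% in these data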;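 also: PERK kinase domain activated by AP20187 dimerizer at 100 nM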
PGE2 EP2 inh: human EP2 receptor antagonists, primary screen, TR-FRET cAMP, C6 glioma cells; Prostaglandin E2 receptor EP2 subtype (Homo sapiens), P43116; C6 glioma cells expressing human EP2; cells stimulated with saturating PGE2; inhibition, % at 25 µM; hit rate 0.52% among 260,000;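 active = percent inhibition above 40 after rounding to a whole number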;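 also: rat C6 glioma host cells with rolipram phosphodiesterase inhibitor present; the protocol text gives 20 µM as final concentration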
EP2 mod: EP2 receptor modulators, cAMP readout, primary screen, cell-based, HTRF cAMP, PGE2 stimulation; AID 940, 2007; EP2-expressing cells, cAMP HTRF FRET, PGE2 co-stimulation; hit rate 0.83% among 260,000; induction, % at 25 µM; Prostaglandin E2 receptor EP2 subtype (Homo sapiens), P43116;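 active = compounds whose cAMP rise, as percent of the full-agonist control response, exceeds 60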;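 also: rat C6 glioma line stably carrying human EP2 under a CMV promoter; the protocol text gives 20 µM as final concentration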
EP2 confirm: cAMP induction in EP2, EP4, beta2-AR and parental cells, confirmation, counter-screen for EP2 modulator project, cell-based, five parallel assays, C6 glioma, HEK293; shares compounds with EP2 mod; cAMP HTRF induction; plus low (about EC15) PGE2 agonist; calls only at 20 µM (by protocol); hit rate 47% among 1,300; AID 1080, 2008;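 active = cAMP induction above 50% in the main assay while under 30% in all four parallel counter assays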;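 also: rat C6 glioma cells stably expressing human EP2 receptor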
Numbers stand for hits; i = inactive; nt = no result given; + = active, no number; ! = not confirmed by another sample.

SMILES	eIF4E 4G PPI	PERK inh	PGE2 EP2 inh	EP2 mod	EP2 confirm
Oc1ccc(/C=N/N2CCN(C3c4ccccc4-c4ccccc43)CC2)c(O)c1	i	i	i	66	i
CC(C)CCn1c(=O)c2ccccc2c2ccccc2c1=O	i	i	i	83	+
CC(=O)N1N=C2/C(=C/c3ccccc3)CCCC2C1c1ccccc1 (centres undefined)	i	i	i	70	i
CCc1ccc2[nH]c(=O)c(CN(CC3CCCO3)C(=S)Nc3ccc(F)cc3)cc2c1 (centres undefined)	nt	nt	i	i	nt
O=C(c1ccco1)N1CCC[C@@H](Cn2nc(-c3cccs3)ccc2=O)C1	nt	nt	nt	i	nt
O=C(CN1CCCCC1)Nc1cc(Cl)ccc1Oc1ccccc1	i	i	i	i	nt
CCOc1ccc2[nH]c(=O)c(CN(Cc3nnnn3C3CCCCC3)C3CCCC3)cc2c1	nt	nt	i	i	nt
COc1ccc(-c2nnc(SCC(=O)N3CCCC(C)C3)o2)cc1 (centres undefined)	nt	nt	i	i	nt
O=C(O)c1cccnc1SCc1ccccc1Cl	i	i	i	i	nt
CCOC(=O)CSc1ncnc2c1sc1nc(N3CCOCC3)c3c(c12)CCCC3	i	i	i	75	+
Fc1ccc(C2c3[nH]c4ccccc4c3CCN2CCCn2cccn2)cc1 (centres undefined)	i	i	i	i	nt
O=C(O)c1oc(C(=O)O)c(C(=O)O)c1C(=O)O	nt	nt	i	i	i
CCN(c1ccccc1)c1nc(C#N)nc(N(CC)c2ccccc2)n1	i	i	i	i	nt
CCn1c2ccccc2c2cc(/C=N/n3c(C)nnc3C)ccc21	i	i	i	94	+
Cc1ccccc1CSCC(=O)Nc1ccccc1-c1ccccc1	i	i	i	81	+
CC(=O)Nc1ccc2nc(C3CC3)n(Cc3ccc(F)cc3)c(=O)c2c1	nt	nt	i	i	nt
O=C(COC(=O)c1ccc(S(=O)(=O)N2CCCC2)cc1)Nc1ccc(F)cc1F	i	i	i	87	i
O=C(Nc1ccccc1-c1nc2ccccc2s1)c1ccc(Br)o1	i	i	i	78	+
C=C(C)Cn1cnc2c1c(=O)n(C)c(=O)n2C	nt	nt	i	i	nt
Cc1ccc(-c2cc3nn(-c4ccccc4)c(N)c3c(=O)o2)cc1	i	i	i	66	i
COc1ccccc1C1(NC(=O)CCn2c(=O)oc3ccccc32)CCCC1	nt	nt	i	i	nt
CCOc1cc(S(=O)(=O)NCCc2cccc(C)c2)c(OCC)cc1-n1cnnn1	i	i	i	68	i
CN1CCc2nc3sc(C(=O)Nc4c(Cl)cccc4Cl)c(N)c3cc2C1	nt	nt	i	i	nt
COc1ccc(/C(O)=C2/C(=O)C(=O)N(C)C2c2ccc(O)cc2)cc1OC (centres undefined)	nt	nt	i	i	nt
Cc1ccc2nc(-c3ccccn3)c(Nc3ccccc3C)n2c1	i	i	i	67	i
SMILES	eIF4E 4G PPI	PERK inh	PGE2 EP2 inh	EP2 mod	EP2 confirm
C=CCn1c(-c2ccccc2)n[nH]c1=S	i	i	i	i	nt
Cc1ccc(NC(=O)CN(C)CC(=O)Nc2ccccc2-c2ccccc2)cc1	i	i	i	i	nt
CCc1cc2c(C)ccc(C)c2nc1SCC(=O)NNC(C)=O	nt	nt	i	i	nt
N#Cc1c(-c2ccco2)nc(SCc2ccc(F)cc2)[nH]c1=O	i	i	nt	75	i
CCC(C)(C)n1nnnc1CN(Cc1cc2cc(C)c(C)cc2[nH]c1=O)C1CCCC1	nt	nt	i	i	nt
c1ccc(Nc2nc(N3CCNCC3)nc(N3CCOCC3)n2)cc1	i	i	i	67	i
COc1ccc(C(=O)Nc2ccc(S(=O)(=O)NCC3CCCO3)cc2)cc1OC (centres undefined)	nt	nt	i	i	nt
COCCn1nnnc1CN(Cc1ccc(F)cc1)Cc1cc2c(C)ccc(C)c2[nH]c1=O	nt	nt	i	i	nt
COCC(=O)Nc1sc2c(c1C(N)=O)CCCC2	nt	nt	i	i	nt
CCCC(=O)N1CCCC(c2nc(-c3cccs3)no2)C1 (centres undefined)	i	i	i	76	i
O=C(NCc1ccc2c(c1)OCO2)C(=O)NCc1ccco1	nt	nt	i	i	nt
Cc1ccn2c(Nc3ccccc3C)c(-c3ccccn3)nc2c1	i	i	i	66	i
O=S(=O)(c1cccc(C(F)(F)F)c1)N1c2ccccc2-n2cccc2[C@H]1c1cccnc1	nt	nt	i	i	+
CCc1oc2ccccc2c1C(=O)c1cc(Br)c(O)c(Br)c1	i	i	i	68!	i
CCOC(=O)Cc1c(C)nc2c(-c3ccccc3)c(-c3ccccc3)[nH]n2c1=O	i	i	i	i	nt
NC(N)=Nc1nc(CSCC/C(N)=N/S(N)(=O)=O)cs1	i	i	i	i	i
FC(F)(F)c1nc(=S)c2ccccc2[nH]1	i	i	i	71	i
O=C1c2ccccc2C(=O)c2c1cccc2-n1nnc2ccccc21	i	i	i	i	nt
CCN(CC)S(=O)(=O)c1ccc(S(=O)(=O)N2CCN(c3ccccc3F)CC2)cc1	nt	nt	i	i	nt
CCN(CC)c1nc(C#N)nc(N(CC)CC)n1	i	i	nt	65	i
N#Cc1c(NC(=O)c2ccc3ccccc3c2)sc2c1CCCC2	nt	nt	i	i	nt
CCOc1ccccc1-c1cc(C(=O)N2CCN(C3CCCCC3)C(=O)C2)[nH]n1	nt	nt	i	i	nt
Cc1cccc(-c2csc(N)c2C(=O)OC(C)C)c1	i	i	i	96	+
CN(CC(=O)Nc1ccccc1-c1ccccc1)Cc1ccccc1Cl	i	i	i	71	+
CC(C)(C)NC(=O)NC(=O)CN1CCN(Cc2ccccc2)CC1	i	i	i	i	nt
SMILES	eIF4E 4G PPI	PERK inh	PGE2 EP2 inh	EP2 mod	EP2 confirm
COc1ccc(C(=O)CC2(O)C(=O)N(CCCC#N)c3ccccc32)cc1OC (centres undefined)	nt	nt	i	i	nt
Cc1cc(C)c(N=C2CCCN2Cc2ccccc2)c(C#N)c1	i	i	i	78	+
CCN(CC)c1ccc(/C=C2\C(=O)c3ccc(C(=O)O)cc3C2=O)cc1	i	i	i	74	+
COC(=O)C1=CN(CC2CCCO2)C=C(C(=O)OC)C1c1ccsc1 (centres undefined)	i	i	i	i	nt
N#Cc1c(-c2ccco2)nc(SCC(=O)Nc2ccc(S(N)(=O)=O)cc2)[nH]c1=O	i	i	i	i	nt
Cc1ccccc1Nc1c(-c2ccccn2)nc2ccccn12	i	i	i	66	i
CN(c1ccccc1)C1CCCCC1NS(=O)(=O)c1ccc(Cl)cc1 (centres undefined)	i	i	i	66	+
CCn1c(COc2ccc(Cl)c(C)c2)nnc1SCC(=O)N1CCCc2ccccc21	nt	nt	i	i	nt
